This note sets out measurements from PubChem BioAssay (NCATS).

Values joined by “and” are separate entries in the source; they are usually repeats but may differ in a detail not shown here. Identical values can stand only once. Records with an inconclusive call do not appear. Unmarked numbers belong to inactive results. Active and inactive are the calls of the source. The call rests on the fitted dose curve; in most records, active means well fitted inhibition curve with a large enough effect; inconclusive means small, poorly fitted or top-dose-only effect; inactive means flat fitted curve, though single readings scatter.

What all share (assay): Cytotoxic Profiling of Annotated Libraries Using Quantitative High-Throughput Screening (AID 1296008); further: nearly all actives have a fitted effect of over 60% in size
What all share (settings): Five cell lines viability, CellTiter-Glo ATP luminescence, 48-72 h; max response: active compounds read low
(ATP-based viability assays read luminescence as a measure of living cells.)

One assay deals with CRL-7250. The essentials: (§1)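 Compounds were pin-transferred onto cells and incubated 48 or 72 hr at 37 degree Celsius, 95% humidity. CellTiter-Glo was added, plates sat 10 min at room temperature, then ATP-coupled luminescence was imaged as the viability read-out.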
Another assay relates to HEK293. The essentials:
as §1

A further assay concerns HaCat. The essentials:
as §1

The test system of a further assay is KB-3-1. The essentials: as §1
Another assay deals with NIH3T3. The essentials: as §1
On the % scale 0 is the no-effect control and ±100 the full control effect; potency means the concentration at half of the fitted maximal effect.

Turning to `CC(C)(O)C1CCC2(C)C3C(O)C4C(C13)C42CO` (stereo not given), the compound was classed as inactive in the assay with CRL-7250, with HEK293 and in the assay on HaCat. The max response in the assay on KB-3-1 was 9.17%; with NIH3T3 it was 0.322%.
For the compound `CN[C@@H]1[C@@H](O)[C@@H](O[C@@H]2[C@@H](O)[C@H](O[C@H]3O[C@H](CN)[C@@H](O)[C@H](O)[C@H]3O)[C@@H](N)C[C@H]2NC(=O)[C@@H](O)CN)OC[C@]1(C)O`, the figures for the max response in the assay on CRL-7250 and in the assay on KB-3-1 were -2.08% and -2.9%, respectively. For the same compound, the outcome with HEK293, in the assay with HaCat and with NIH3T3 was inactive.
Consider `CCOc1c2c(c(OCC)c3ccccc13)C(=O)N(c1ccc(CC(=O)NS(=O)(=O)c3ccccc3)cc1)C2`, for which the max response in the assay with CRL-7250 was -1.51%; in the assay on HaCat, -7.44%; with KB-3-1 it was 1.17%; in the assay with NIH3T3, 3.33%. In addition, in the assay with HEK293, the result was inactive.
As to `C=C[C@](C)(CC/C=C(\C)C(=O)O)O[C@@H]1OC[C@H](O)[C@H](O)[C@H]1O`, the results for the max response in the assay on CRL-7250, in the assay with KB-3-1 and in the assay on NIH3T3 were -0.0118%, 3.33% and 2.21%, respectively. Further, the compound was called inactive in the assay with HEK293 and in the assay on HaCat.
Turning to `C[C@@H]1O[C@@H](O[C@H]2[C@H](O[C@H]3[C@H](O[C@H]4CC[C@@]5(C=O)C(CC[C@]6(C)C5CC=C5C7CC(C)(C)C[C@@H](O)[C@]7(C)CC[C@]56C)C4(C)C)O[C@H](C(=O)O)[C@@H](O)[C@@H]3O)OC[C@@H](O)[C@@H]2O)[C@H](O)[C@H](O)[C@H]1O` (stereo not given in full), the compound was classed as inactive in the assay on CRL-7250, in the assay with HEK293 and in the assay on NIH3T3. Moreover, the values for the max response with HaCat and in the assay on KB-3-1 were -16.7% and 7.57%, respectively.
On to `CC1CCC2C(C)(C)C(O)CCC2(C)C12Cc1c(O)cc3c(c1O2)CN(C(CCC(N)=O)C(=O)O)C3=O` (stereo not given), for which the max response with CRL-7250 was 0.113%; with HaCat, 2.99%; in the assay with KB-3-1 it was 5.86%; in the assay on NIH3T3, -0.736%. Further, in the assay on HEK293, the outcome was inactive.
As for `COc1ccc(C(OC2OC(CO)C(O)C(O)C2O)C(C)O)cc1` (stereo not given), the max response with CRL-7250 is -9.11%; in the assay with KB-3-1 it was 5.57%. Further, the call in the assay on HEK293, in the assay with HaCat and with NIH3T3 was inactive.
`CC(=O)OC[C@]12[C@H](OC(C)=O)C(=O)[C@@H]3[C@@H](OC(C)=O)[C@@]14O[C@@]3(C)COC(=O)c1cccnc1[C@@H](C)[C@H](C)C(=O)O[C@@H]([C@H](OC(C)=O)[C@@H]2OC(C)=O)[C@]4(C)O`: the max response in the assay with CRL-7250 is 2.64%; in the assay on NIH3T3, -8.22%. The outcome in the assay on HEK293, with HaCat and with KB-3-1 was inactive.
For `C=CC(C)(C)C12CC3C(=O)NC(Cc4cnc[nH]4)C(=O)N3C1Nc1ccccc12` (stereo not given), the max response in the assay on CRL-7250 was -2.57%. The compound was called inactive in the assay with HEK293, in the assay on HaCat, in the assay on KB-3-1 and in the assay with NIH3T3.
With `C[C@]1(O)CC[C@@H]2C(C(=O)O)=CO[C@@H](O[C@@H]3O[C@H](COC(=O)c4ccc(O)cc4)[C@@H](O)[C@H](O)[C@H]3O)[C@@H]21`, the max response with CRL-7250 is 2.99%; with KB-3-1 it was 9.39%; in the assay on NIH3T3, 2.95%. Also, the compound was classed as inactive in the assay with HEK293 and in the assay on HaCat.
Regarding `C/C=C(\C)C(=O)O[C@H]1[C@H](O)[C@]2(COC(C)=O)[C@H](O)C[C@]3(C)C(=CCC4[C@@]5(C)CC[C@H](O[C@@H]6O[C@H](C(=O)O)[C@@H](O[C@@H]7O[C@H](CO)[C@@H](O)[C@H](O)[C@H]7O)[C@H](O)[C@H]6O[C@@H]6O[C@H](CO)[C@@H](O)[C@H](O)[C@H]6O)[C@](C)(CO)C5CC[C@]43C)[C@@H]2CC1(C)C` (stereo not given in full), the max response was -9.07% in the assay with CRL-7250 and 2.26% with NIH3T3. For the same compound, the compound was called inactive with HEK293, in the assay with HaCat and with KB-3-1.
As for `CC(C)CC(=O)OC[C@H]1O[C@@](COC(=O)CC(C)C)(O[C@H]2O[C@H](CO)[C@@H](O)[C@H](O)[C@H]2OC(=O)CC(C)C)[C@@H](OC(=O)CC(C)C)[C@@H]1O`, the compound was called inactive with CRL-7250 and in the assay with HEK293. Besides, the max response in the assay with HaCat was -5.25%; in the assay on KB-3-1 it was 6.03%; in the assay on NIH3T3, 0.671%.
With `O=C(O)[C@H]1CCCC[C@H]1C(=O)N1CCc2ccccc2[C@H]1CN1C(=O)c2ccccc2C1=O`, the max response is 1.46% in the assay on CRL-7250 and 2.69% in the assay with NIH3T3. Besides, the compound was called inactive with HEK293, with HaCat and in the assay with KB-3-1.
With `CC(=O)O[C@H](C[C@@H](C)[C@H]1C(=O)[C@H](O)[C@@]2(C)[C@@H]3CCC4C(C)(C)[C@@H](O[C@@H]5OC[C@H](O)[C@H](O)[C@H]5O)CC[C@@]45C[C@@]35CC[C@]12C)[C@@H]1OC1(C)C` (stereo not given in full), the max response in the assay with CRL-7250 is 0.817%; in the assay on HaCat, 2.98%. The result in the assay on HEK293, in the assay on KB-3-1 and in the assay with NIH3T3 was inactive.
Take `OC[C@H]1O[C@@H](OCCc2ccc(O)cc2)[C@H](O)[C@@H](O)[C@@H]1O`: the max response was 1.66% with CRL-7250; -4.41% in the assay with HEK293; 7.2% and 9.78% with KB-3-1; -4.78% in the assay with NIH3T3. Further, in the assay with HaCat, the compound was classed as inactive.
Consider `COc1cc(/C=C/C(=O)OC2CC(OC(C)=O)C(OC(C)=O)C3C2CCC2C(=O)OC(c4ccoc4)CC23C)ccc1O[C@@H]1O[C@H](CO)[C@@H](O)[C@H](O)[C@H]1O` (stereo not given in full), for which the values for the max response with CRL-7250, with KB-3-1 and in the assay on NIH3T3 were -8.1%, -0.283% and -18.6%, respectively. In addition, the outcome with HEK293 was inactive. Further, in the assay with HaCat, the Potency was 6.11 µM (active).
Take `N[C@@H](CC(=O)N1CCn2c(nnc2C(F)(F)F)C1)Cc1[nH]nc2c(F)c(F)ccc12`: the max response is -0.191% in the assay on CRL-7250, -2.51% in the assay on HaCat, -3.58% with KB-3-1 and -1.97% with NIH3T3. Moreover, the call in the assay with HEK293 was inactive.
With `C[C@@]12C[C@]3(O)O[C@H](O1)[C@]1(COC(=O)c4ccccc4)[C@H]3C[C@@]12O[C@@H]1O[C@H](COC(=O)c2ccccc2)[C@@H](O)[C@H](O)[C@H]1O`, the results for the max response in the assay with CRL-7250, with KB-3-1 and in the assay on NIH3T3 were -3.18%, 1.05% and 1.22%, respectively. Also, the compound was called inactive with HEK293 and with HaCat.
